Compound activity as filed in PubChem BioAssay.
A selection: hits, their analogues and other compounds. The true share with any hit is near 3.1%.
Calb FLC – affects C. albicans growth with fluconazole | C. albicans CaCi-2 (fluconazole-resistant clinical isolate) + fluconazole, Alamar Blue growth, 48 h | growth inhibition, % (no concentration beside the values) | 0.57% of 300,000 active | AID 1979;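 active = growth inhibition above about 58% in most replicates, limit read from the data, passing the limit was not always enough; inconclusive = exactly half the replicates above a set limit; inactive = most replicates below a set limit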;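 also: all wells also contain fluconazole at 8 µg/ml as a sub-toxic cotreatment; 0% = median of DMSO wells and 100% = median of geldanamycin control wells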
NadD inh – NadD (S. aureus) enzyme inhibition; inhibition, % at 20 µM; AID 602399; purified NadD enzyme, colorimetric absorbance read-out; 0.78% of 360,000 active; in the data active = inhibition above about 26%
SUMO Mot1 rescue – inhibitors of SUMOylation pathway: yeast Mot1-301 growth rescue | AID 2716 | 1% of 320,000 active | growth rescue, % at 18.8 µM | S. cerevisiae Mot1-301 growth rescue, ATP luminescence, 38.5C; percent above DMSO median, 100 means doubled;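 active = every valid replicate shows activation above 250% relative to neutral control wells; inactive = the rest, any valid replicate at or below 250%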;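 also: OY570 slx delta 5 strain wells were the positive control but not used for scaling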
FAS-TE inh – inhibitors of human fatty acid synthase thioesterase domain | recombinant FAS-TE, OMFH fluorogenic substrate, fluorescence endpoint | inhibition, % at 15 µM | 0.67% of 360,000 active | AID 602261;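 active = compounds whose normalised, plate-corrected inhibition of enzyme fluorescence in the single-dose primary screen is 50% or more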;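 also: 0% = DMSO with enzyme and 100% = substrate without enzyme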
ATG4B inh – inhibitors of human ATG4B cysteine protease | ATG4B cleavage of LC3-PLA2, NBD-HPC fluorescence, 1 h | 0.51% of 340,000 active | inhibition, % at 8.33 µM; in the data active = inhibition above about 40%
Target sequence (Q9Y4P1 whole entry, looked up): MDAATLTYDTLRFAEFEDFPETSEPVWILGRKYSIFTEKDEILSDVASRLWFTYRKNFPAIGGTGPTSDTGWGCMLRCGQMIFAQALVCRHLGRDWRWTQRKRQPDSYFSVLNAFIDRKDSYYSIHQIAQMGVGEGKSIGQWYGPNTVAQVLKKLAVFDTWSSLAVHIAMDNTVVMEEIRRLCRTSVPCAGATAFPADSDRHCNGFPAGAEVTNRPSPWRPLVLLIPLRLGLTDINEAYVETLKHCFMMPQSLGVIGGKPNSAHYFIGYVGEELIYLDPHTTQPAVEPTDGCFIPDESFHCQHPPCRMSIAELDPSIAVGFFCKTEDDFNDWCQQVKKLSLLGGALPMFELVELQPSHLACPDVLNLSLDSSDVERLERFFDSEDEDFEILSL
An asterisk follows results filed as active; ? = inconclusive; nt = no result given.

SMILES	Calb FLC	NadD inh	SUMO Mot1 rescue	FAS-TE inh	ATG4B inh
CCOc1ccc(N2CC(O)=C(c3nc4ccccc4c(=O)[nH]3)C2=N)cc1	1.2	-0.7	-6.5	3.1	-13.9
CCCC(=O)NC(c1ccc(Cl)cc1Cl)c1ccc2cccnc2c1O (configuration not stated)	-2.1	4.5	7.6	2.4	-6.3
O=C(NN1C(=O)/C(=C/C=C/c2ccco2)SC1=S)c1ccccc1O	21.5	40.4*	258.7	5.3	69.6*
Cc1ccc(C(=O)CSc2n[nH]c(C)n2)cc1	-0.1	0.2	-3.7	-6.1	0.2
O=[N+]([O-])c1ccc(CN2CCN(c3ccccc3)CC2)o1	-14.6	5.1	23.9	-2.9	4.0
O=C(CN1C(=O)c2ccccc2S1(=O)=O)NCCSc1ccccc1	-7.1	5.6	nt	2.1	-7.0
COc1ccc(CCNC(=O)c2c(N)no[n+]2[O-])cc1OC	13.0	-1.0	3.3	1.8	7.6
COC(=O)CCC(=O)OC1(C)C(=O)C=C2C=C(c3ccsc3)OC=C2C1=O (configuration not stated)	-0.8	35.5*	357.1	-4.2	35.8
CCN=c1scc(-c2ccc3c(c2)NC(=O)CO3)n1N=C1CCCC1	93.5*	4.4	1.3	-3.0	-2.2
O=C1CCNc2cc3ccccc3cc21	29.8	30.8*	-22.7	-9.2	-0.8
Cc1ccc(C2(c3noc(CN4CCC(c5ccncc5)CC4)n3)CCCC2)cc1	119.3*	6.0	-21.4	16.3	-0.3
O=c1ccn([C@@H]2O[C@H](CNCC3=Cc4cc(O)ccc4OC3)[C@@H](O)[C@H]2O)c(=O)[nH]1	nt	2.8	nt	-9.6	1.7
Cc1cc(O)c2c(c1O)C(=O)[C@]13C(=C2O)C(=O)[C@@H]2[C@@H](O)[C@H]1[C@@H]1[C@H](O)[C@H]3C(=O)C3=C(O)c4c(O)cc(C)c(O)c4C(=O)[C@]312	nt	31.7*	nt	10.0	7.4
O=C(COc1ccc2ccc(=O)oc2c1)Nc1cccc(S(=O)(=O)N2CCCCC2)c1	nt	-6.7	23.2	0.1	-25.8
COCCNC(=O)C(c1ccc(F)cc1)N(C(=O)CCC(=O)Nc1nccs1)c1ccc(C)cc1 (configuration not stated)	-2.6	-1.4	-15.6	-6.5	-5.5
C[C@H]1[C@H](C)CC[C@]2(C(=O)O)CC[C@]3(C)C(=CC[C@@H]4[C@@]5(C)C[C@@H](O)[C@H](O)C(C)(C)[C@@H]5CC[C@]43C)[C@H]12	-0.4	34.7*	509.9*	-13.6	0.1
Nc1ccccc1-n1cccc1	-1.6	6.2	315.2*	-2.4	-1.2
Cc1nc2ccc(S(=O)(=O)NC(C(=O)NCc3ccco3)C(C)C)cc2s1 (configuration not stated)	2.7	1.4	356.7*	-2.9	-7.3
Cc1cc(C)cc(N2C(=O)CC(Sc3nnnn3-c3ccccc3)C2=O)c1 (configuration not stated)	-21.5	-1.0	292.4*	4.4	-10.3
CCOc1ccc(C(Nc2cccnc2)c2cc(Cl)c3cccnc3c2O)cc1 (configuration not stated)	109.5*	15.9	-5.3	-3.5	3.2
CCCN1CCc2c(sc3nc(SCC)n(-c4ccc(OC)cc4)c(=O)c23)C1	-5.9	-0.8	nt	-11.0	5.9
CCOc1ccc(NC(=O)C(CC(=O)O)Cc2ccc(C)cc2)cc1 (configuration not stated)	9.3	-2.7	8.3	-3.6	-2.1
FC(F)(F)c1cccc(NC(=S)NCc2ccc(Cl)cc2)c1	-27.0	-8.1	7.5	33.8	13.9
CCCNC(=O)c1ccc2c(=O)c(O)c(-c3ccc(OC)cc3)[nH]c2c1	81.6*	-1.4	-0.5	-8.8	-2.4
C/C=C\C=C/C(=O)Nc1cccc(C2=NOC3(C2)C[C@@H](C(N)=O)N(C(=O)/C=C/C=C\C)C3)c1 (some centres not stated)	3.4	30.8*	-17.7	-6.9	-2.5
SMILES	Calb FLC	NadD inh	SUMO Mot1 rescue	FAS-TE inh	ATG4B inh
Cc1cc(Nc2ccc(Cl)cc2)n(-c2ccccc2)n1	-5.7	1.6	-10.0	13.7	33.5
COCCCN1C(=O)C(=O)/C(=C(/O)c2ccc(OCC(C)C)cc2C)C1c1cccnc1 (configuration not stated)	105.9*	7.1	-3.5	-4.9	-9.2
Cn1cccc1C(=O)/C(C#N)=C/c1ccc(F)cc1	-8.7	-0.8	-1.0	-9.4	12.4
CC(=O)N(CC(C)(C)CC=C(C)C)c1ccccc1	-1.5	nt	638.0*	nt	nt
COC(=O)C1CCN(Cc2c(C(=O)N3C[C@@H](C)O[C@@H](C)C3)nc3ccc(Cl)cn23)CC1	87.2*	-2.7	257.3	-7.4	4.0
Cc1ccccc1CC(=O)NC1CCN(Cc2ccccc2)CC1	-3.1	-1.1	-20.5	-4.3	-0.8
CCCC1=C/C(=C/c2ccc(-c3ccccc3OC)o2)C(=O)O1	-5.5	39.8*	-13.7	3.0	5.2
CCc1nc2ccc(C(=O)N(C)C(C)C)cn2c1N(CCC(C)C)CCN(C)C	nt	-2.3	nt	-11.6	nt
CC(C)(C)C(=O)NC(=S)Nc1ccccc1F	-20.3	-5.0	435.8*	-3.6	-5.0
CN(C)c1ccc(/C=C(\C#N)C(=O)Nc2nc3c(s2)CCN(Cc2ccccc2)C3)cc1	-11.3	32.6*	-13.2	-171.7	2.5
CC(=O)NC(C)(c1ccccc1)c1nc(-c2csc3ccccc23)cs1 (configuration not stated)	nt	2.8	nt	21.1	nt
CC(NC(=S)Nc1ccccc1C(F)(F)F)C1CC2CCC1C2 (configuration not stated)	-14.8	-10.3	-5.1	13.3	3.2
CCOC(=O)C(=NC1CCCCC1)NNc1cccc(C(F)(F)F)c1	57.5*	3.3	208.5	21.6	15.1
CCCOc1ccc(/C(O)=C2/C(=O)C(=O)N(CCOC)C2c2cccnc2)cc1 (configuration not stated)	-0.9	nt	-11.0	nt	nt
O=C(NNC(=O)c1ccccc1OCc1ccc(F)cc1)c1ccccc1O	-35.4	-5.8	19.5	25.8	-2.4
O=C(O)[C@H]1CCCC[C@H]1C(=O)Nc1ccc(S(=O)(=O)N2CCOCC2)cc1	3.3	0.4	21.3	-5.8	9.0
N#CC(C#N)=C1C=CC=CN1/C(=C\c1ccco1)C(=O)c1ccc(Br)cc1	nt	-5.0	290.7*	17.4	2.5
Cc1ccc(CN(Cc2cc3cccc(C)c3[nH]c2=O)C(=O)N(C)C)cc1	-5.9	7.5	316.7*	-0.9	-17.3
CCCCN(C(C)=O)c1ccc(S(=O)(=O)NC2=NCCCCC2)cc1NC(C)=O	nt	-7.2	-14.4	-8.6	-1.1
O=C(Nc1ccccc1N1CCOCC1)c1ccc(S(=O)(=O)NCc2ccco2)cc1	108.2*	-2.6	-5.8	-5.5	-15.5
O=C(CCc1ccccc1)NNC(=S)NC(=O)c1ccc(Cl)cc1	80.0*	nt	-8.8	nt	-26.7
